PubChem BioAssay (NCATS)
Where “and” joins values, the source holds several entries; their conditions need not be identical. Equal values may be shown once. A number with no mark means an inactive call. Inconclusive results are not listed. Some compounds were tested as several samples or in several runs, with calls that do not always agree. Calls of active or inactive are those of the source. Unless noted, the call rests on the fitted dose curve; in most records, active means well fitted curve in either direction with a large enough effect (not every such curve was filed as active); inconclusive means small, poorly fitted or top-dose-only effect, or another doubt; inactive means flat fitted curve, though single readings scatter.

How the values were obtained:
[1] = Stat Signaling Pathway (AID 446); details: ME-180 SIE beta-lactamase reporter, IL-6 stimulated, 5 h; at 38 µM (top of the series) unless noted;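 further: ME-180 cervical cancer cells given 40 pM IL-6 alongside compound; SIE-controlled beta-lactamase reporter measured as 460/530 nm FRET emission ratio; on the % scale 0 is the no-effect control and ±100 the full control effect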
In short: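 Reporter line: ME-180 cervical carcinoma, SIE-beta-lactamase. Treatment: compound with 40 pM IL-6, 5 hrs, 37 C, in low-serum OPTI-MEM with 10 mM HEPES pH 7.3. Detection: 460/530 nm fluorescence.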

[2] = target: Glucocorticoid receptor (Homo sapiens) (UniProt P04150); experiment: GR-GFP Redistribution (AID 450;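 active means compounds whose dose series gives a full or clear partial fitted curve of increased nuclear translocation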; further: potency means the concentration at half of the fitted maximal effect); details: U2OS GR-GFP nuclear translocation, laser cytometry, 2 h
Sequence of Glucocorticoid receptor (Homo sapiens) (P04150 whole entry, looked up, the tested form may be a part): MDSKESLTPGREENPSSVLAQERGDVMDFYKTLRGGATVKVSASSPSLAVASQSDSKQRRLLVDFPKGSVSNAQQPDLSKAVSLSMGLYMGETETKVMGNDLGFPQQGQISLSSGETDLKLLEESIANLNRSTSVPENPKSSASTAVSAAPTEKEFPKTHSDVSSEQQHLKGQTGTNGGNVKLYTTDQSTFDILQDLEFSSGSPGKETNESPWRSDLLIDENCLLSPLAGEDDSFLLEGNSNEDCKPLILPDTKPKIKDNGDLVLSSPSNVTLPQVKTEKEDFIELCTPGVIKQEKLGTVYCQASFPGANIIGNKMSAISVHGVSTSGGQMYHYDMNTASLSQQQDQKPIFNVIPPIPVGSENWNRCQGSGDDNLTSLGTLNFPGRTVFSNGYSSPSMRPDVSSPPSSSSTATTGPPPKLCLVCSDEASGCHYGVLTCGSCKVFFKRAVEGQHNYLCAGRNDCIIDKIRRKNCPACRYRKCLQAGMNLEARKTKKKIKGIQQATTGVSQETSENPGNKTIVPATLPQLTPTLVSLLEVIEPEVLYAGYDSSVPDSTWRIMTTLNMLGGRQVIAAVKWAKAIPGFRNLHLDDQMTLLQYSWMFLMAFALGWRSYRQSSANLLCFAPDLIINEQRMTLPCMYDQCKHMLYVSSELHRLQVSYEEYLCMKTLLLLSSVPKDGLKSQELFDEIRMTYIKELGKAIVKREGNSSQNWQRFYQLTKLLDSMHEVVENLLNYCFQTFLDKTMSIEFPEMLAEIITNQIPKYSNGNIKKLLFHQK

[3] = target: Glucocorticoid receptor (Homo sapiens) (UniProt P04150); experiment: GR-EFC Redistribution (AID 451; calls by dose curve; further: potency means the concentration at half of the fitted maximal effect); details: CHO-K1 GR-EFC translocation, beta-gal luminescence, 2 h
In short: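 Translocation of GR-ED fusion to nuclear EA restores b-gal, read by luminescence after 1 h room-temperature detection. Engineered CHO-K1 biosensor cells, 1,000/well, exposed 2 h at 37 C to titrations up to 46 uM final.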

[4] = target: Mitogen-activated protein kinase 10 (Mus musculus) (UniProt Q61831); experiment: JNK3 AlphaScreen Assay (AID 530);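 further: kinase came from lysate of stimulated human HepG2 cells; signal reports phosphorylation of biotinylated GST-cJun 1-79 at Ser73 with 10 µM ATP; on the % scale 0 is the no-effect control and ±100 the full control effect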
In short: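 Room-temperature AlphaScreen kinase assay; pre-activated HepG2 lysate as JNK3 source, biotin-GST-cJun(1-79) substrate, 10 uM ATP, compound 15 min preincubation.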

[5] = target: 3',5'-cyclic-AMP phosphodiesterase 4B (Homo sapiens) (UniProt Q07343); experiment: qHTS Assay for Inhibitors of PDE-IV (AID 607; active means well fitted activation curve with a large enough effect in the main read-out, with a control signal flat, not every such curve was filed as active; further: % of control where 0% means no effect)
Sequence of 3',5'-cyclic-AMP phosphodiesterase 4B (Homo sapiens) (Q07343 whole entry, looked up): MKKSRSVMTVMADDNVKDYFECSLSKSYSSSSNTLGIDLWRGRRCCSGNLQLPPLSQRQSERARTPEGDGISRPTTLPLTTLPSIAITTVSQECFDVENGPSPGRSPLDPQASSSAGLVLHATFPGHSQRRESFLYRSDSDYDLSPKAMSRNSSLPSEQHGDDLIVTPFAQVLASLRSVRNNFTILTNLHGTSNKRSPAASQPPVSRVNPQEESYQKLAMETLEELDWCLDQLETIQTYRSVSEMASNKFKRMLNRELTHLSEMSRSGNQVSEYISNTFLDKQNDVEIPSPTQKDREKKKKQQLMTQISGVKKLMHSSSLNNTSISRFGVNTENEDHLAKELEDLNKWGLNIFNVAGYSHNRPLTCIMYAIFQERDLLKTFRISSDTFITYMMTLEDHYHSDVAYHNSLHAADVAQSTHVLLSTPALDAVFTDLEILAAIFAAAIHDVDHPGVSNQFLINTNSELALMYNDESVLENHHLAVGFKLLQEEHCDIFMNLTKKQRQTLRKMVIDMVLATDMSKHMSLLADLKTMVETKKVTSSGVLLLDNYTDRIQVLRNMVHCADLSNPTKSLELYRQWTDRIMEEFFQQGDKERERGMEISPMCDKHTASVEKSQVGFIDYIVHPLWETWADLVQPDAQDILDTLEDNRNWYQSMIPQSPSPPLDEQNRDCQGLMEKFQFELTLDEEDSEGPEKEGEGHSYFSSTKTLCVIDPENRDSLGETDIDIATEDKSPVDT
In short: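 Cell-based read-out of cAMP via a modified cyclic nucleotide-gated channel and membrane potential dye (535/590 nm) in HEK293 cells expressing PDE4 endogenously. Compounds tested up to 22.9 uM final; 100 uM RO 20-1724 reference.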

[6] = Cell Viability - N2a (AID 540; active means well fitted curve in the direction sought with a large enough effect; an effect the other way counts as inactive or inconclusive;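 further: cells exposed to compound for 40 h at 37 °C; plate controls were DMSO alone for no effect and tamoxifen control for full effect; nearly all actives have a fitted effect of over 45% in size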); details: N2a mouse neuroblastoma cell viability; activity change, negative = cytotoxicity: at 92.2 µM (top of the series)
In short: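 First, 1500 N2a cells per well incubate 5 hr at 37 °C; next, compounds are added and incubated 40 hr at 37 °C; finally CellTiter-Glo is added and luminescence read after 20 min, with AC50 derived by Hill modeling.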

[7] = Cell Viability - NIH 3T3 (AID 541; active means well fitted curve in the direction sought with a large enough effect; an effect the other way counts as inactive or inconclusive;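 further: plate controls were DMSO alone for no effect and tamoxifen positive control for full effect; nearly all actives have a fitted effect of over 25% in size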); details: NIH 3T3 cell viability, qHTS
In short: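 AC50 values reflect concentration-dependent loss of intracellular ATP in NIH 3T3 cells after 40 hr treatment in complete culture medium, quantified by luciferase-based luminescence.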

[8] = Cell Viability - HUV-EC-C (AID 542; active means well fitted curve in the direction sought with a large enough effect; an effect the other way counts as inactive or inconclusive; further: on the % scale 0 is the no-effect control and ±100 the full control effect; nearly all actives have a fitted effect of over 35% in size)
In short: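 Decrease in cellular ATP, quantified by luciferase luminescence, reflects toxicity in normal human vascular endothelial HUV-EC-C cells given compound for 40 hr in complete culture medium. Values are AC50s from concentration-response curves.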

[9] = Cell Viability - H-4-II-E (AID 543; active means well fitted curve in the direction sought with a large enough effect; an effect the other way counts as inactive or inconclusive; further: on the % scale 0 is the no-effect control and ±100 the full control effect; nearly all actives have a fitted effect of over 35% in size)
In short: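 Here, cytotoxicity is measured in the rat hepatoma line H-4-II-E as loss of intracellular ATP after 40 hr compound treatment, detected by luciferase luminescence.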

[10] = Cell Viability - SH-SY5Y (AID 544; active means well fitted curve in the direction sought with a large enough effect; an effect the other way counts as inactive or inconclusive; further: potency means the concentration at half of the fitted maximal effect; nearly all actives have a fitted effect of over 55% in size)
In short: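 Cytotoxicity is scored as a concentration-dependent fall in intracellular ATP in human SH-SY5Y cells treated 40 hr in complete culture medium. Potency is expressed as AC50 from a Hill equation fit.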

[11] = Cell Viability - Renal Proximal Tubule (AID 545; active means well fitted curve in the direction sought with a large enough effect; an effect the other way counts as inactive or inconclusive;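 further: 0% = DMSO only and -100% = 100 µM tamoxifen; nearly all actives have a fitted effect of over 40% in size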); details: renal proximal tubule cells viability; activity change, negative = cytotoxicity: at 91.7 µM (top of the series)
In short: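 In this qHTS format, normal rat kidney-derived proximal tubule cells in complete culture medium receive compound titrations, then sit 40 hours at 37 °C before luciferase-based ATP quantitation; potency is reported as AC50 from concentration-response curves.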

[12] = Cell Viability - Mesenchymal (AID 546; active means well fitted curve in the direction sought with a large enough effect; an effect the other way counts as inactive or inconclusive;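 further: cells exposed to compound for 40 hours before reading; 0% = DMSO only and -100% = 100 µM tamoxifen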)
In short: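 AC50 values reflect the drop in intracellular ATP in a human kidney mesenchymal line derived from normal glomeruli. Treatment lasts 40 hr at 37 °C in complete medium, and the signal comes from CellTiter-Glo luminescence.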

[13] = Cellular Toxicity (caspase-3) HepG2 (AID 654; active means well fitted curve in the direction sought with a large enough effect; an effect the other way counts as inactive or inconclusive;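 further: cells exposed to compound for 16 hours before reading; 0% = DMSO alone and 100% = caspase signal from 100 µM tamoxifen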)
In short: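 qHTS, HepG2, 1500 cells/well, complete medium; cpd 16 h 37 °C; Caspase-Glo 3/7, 20 min RT; lum. Norm: DMSO vs 100 uM tamoxifen; AC50 Hill fit.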

[14] = Cellular Toxicity (caspase-3) Jurkat (AID 655; active means well fitted curve in the direction sought with a large enough effect; an effect the other way counts as inactive or inconclusive;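 further: cells exposed to compound for 16 h at 37 °C before reading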)
In short: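 qHTS in human Jurkat T-cell leukemia line: 16 hr compound treatment at 37 °C, caspase-3/7 activity measured by Caspase-Glo luminescence. AC50 derived from Hill equation.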

[15] = Cellular Toxicity (caspase-3) HUV-EC-C (AID 656; active means well fitted curve in the direction sought with a large enough effect; an effect the other way counts as inactive or inconclusive;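 further: 0% = DMSO basal and 100% = 100 µM tamoxifen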)
In short: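 Concentration-dependent caspase 3/7 induction was assessed in HUV-EC-C cells exposed for 16 hours. Data scaled between DMSO and tamoxifen (100 uM) controls.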

[16] = Cellular Toxicity (caspase-3) SHSY5Y (AID 657; active means well fitted curve in the direction sought with a large enough effect; an effect the other way counts as inactive or inconclusive;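 further: cells exposed to compound for 16 hours at 37 °C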)
In short: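 Readout: caspase-cleaved peptide-aminoluciferin substrate driving luciferase light in SH-SY5Y neuroblastoma cells after 16 h treatment. Response normalized to DMSO and 10 uM staurosporine controls.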

[17] = Cellular Toxicity (caspase-3) BJ (AID 658; active means well fitted curve in the direction sought with a large enough effect; an effect the other way counts as inactive or inconclusive;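 further: 0% = DMSO basal and 100% = 10 µM staurosporine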); details: Potency: caspase-3 activation
In short: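 Readout: Caspase-Glo 3/7 luminescence increase in BJ cells after 16 hr treatment at 37 °C. Staurosporine and tamoxifen served as positive controls; AC50 values came from Hill modelling of data normalized to DMSO and 10 uM staurosporine.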

[18] = Cellular Toxicity (caspase-3) MRC-5 (AID 659; active means well fitted curve in the direction sought with a large enough effect; an effect the other way counts as inactive or inconclusive;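 further: cells exposed to compound for 16 h at 37 °C; 0% = DMSO basal and 100% = 10 µM staurosporine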); details: Potency: caspase-3 activation
In short: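 Concentration-dependent caspase 3/7 activation is measured in human normal lung fibroblasts (MRC-5) following 16-hour treatment. AC50 values come from standard Hill-equation modeling of luminescence normalized to DMSO and 10 uM staurosporine.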

[19] = Cellular Toxicity (caspase-3) SK-N-SH (AID 661; active means well fitted curve in the direction sought with a large enough effect; an effect the other way counts as inactive or inconclusive;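 further: 0% = DMSO basal and 100% = 10 µM staurosporine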); details: SK-N-SH caspase-3 activation, qHTS; caspase-3 activation: at 91.7 µM (top of the series), DMSO as zero, staurosporine as full
In short: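 Caspase 3/7 activation is measured as a luminescence increase from aminoluciferin released by substrate cleavage in SK-N-SH cells after 16 hr compound treatment; values are AC50 from concentration-response curves.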

[20] = Cellular Toxicity (caspase-3) H-4-II-E (AID 663; active means well fitted curve in the direction sought with a large enough effect; an effect the other way counts as inactive or inconclusive;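 further: cells exposed to compound for 16 hr before readout; 0% = DMSO basal and 100% = 100 µM tamoxifen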)
In short: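 Apoptosis induction is scored as increased luminescence from caspase 3/7 substrate cleavage in rat hepatoma H-4-II-E cells exposed to compound for 16 hr. Activity is scaled between DMSO and 100 uM tamoxifen.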

`CCCn1c(C)c(C(=O)c2ccc3ccccc3c2)c2ccccc21` gave an activity, negative = inhibition [1] of -13.9%, a Potency [2] greater than 46 µM and a Potency [3] greater than 46 µM. For the same compound, the outcome [4] was “inactive” and the Potency [5] was “inactive”.
`CN1CCC(c2c[nH]c3ccc(O)cc23)CC1` showed an activity, negative = inhibition [1] of -0.0693%, a Potency [2] greater than 46 µM and a Potency [3] greater than 46 µM. For the same compound, the outcome [4] was “inactive” and the Potency [5] was “inactive”.
Compound `CC(C)(C)c1cc(O)ccc1O` has an activity, negative = inhibition [1] of -2.67% [at 7.69 µM], a Potency [2] greater than 46 µM and a Potency [3] greater than 9.22 µM. The outcome [4] was “inactive”, the Potency [6] was “inactive” and the activity change, negative = cytotoxicity ([7]; activity change, negative = cytotoxicity: at 92.2 µM (top of the series)) was -106% (active). The activity change, negative = cytotoxicity ([7]; at 92.2 µM (top of the series)) was -22.3%, the Potency [8] was “inactive” and the Potency [9] was “inactive”. The Potency [10] was 10 µM (active) and 12.6 µM (active), the Potency [11] was “inactive” and the Potency [12] was “inactive”. The Potency [5] was “inactive”, the outcome [13] was “inactive” and the Potency [14] was “inactive”. For the same compound, the outcome [15] was “inactive”, the outcome [16] was “inactive” and the Potency [17] was “inactive”. The Potency [18] was “inactive”, the Potency [19] was “inactive” and the outcome [20] was “inactive”.
With `O=[N+]([O-])c1cc(O)c(O)c([N+](=O)[O-])c1` the activity, negative = inhibition [1] was 48.1%, the Potency [2] was greater than 46 µM and the Potency [3] was greater than 46 µM. For the same compound, the outcome [4] was “inactive” and the Potency [5] was “inactive”.
`CN1[C@@H]2CC[C@H]1CC(OC1c3ccccc3CCc3ccccc31)C2` (some centres not stated) showed an activity, negative = inhibition [1] of 5.86% [at 17.2 µM], a Potency [2] greater than 20.6 µM and a Potency [3] greater than 20.6 µM. For the same compound, the outcome [4] was “inactive”.
`CP(=O)(O)C1=CCNCC1` gave an activity, negative = inhibition [1] of -9.22%, a Potency [2] greater than 46 µM and a Potency [3] greater than 46 µM. The outcome [4] was “inactive” and the Potency [5] was “inactive”.
With `COc1ccc(OC)c(C(O)C(C)N)c1` (configuration not stated) the activity, negative = inhibition [1] was 2.12% [at 17.2 µM] and the Potency [2] was greater than 20.6 µM.
Compound `C[N+](C)(C)CCOC(=O)CBr` has an activity, negative = inhibition [1] of -5.3%, a Potency [2] greater than 46 µM and a Potency [3] greater than 46 µM. The outcome [4] was “inactive” and the Potency [5] was “inactive”.
`NC(=O)c1cc(N2CC2)c([N+](=O)[O-])cc1[N+](=O)[O-]` gave an activity, negative = inhibition [1] of 19.5%, a Potency [2] greater than 46 µM and a Potency [3] greater than 46 µM. For the same compound, the outcome [4] was “inactive” and the Potency [5] was “inactive”.
`C[N+](C)(C)CC#CCOC(=O)Nc1cccc(Cl)c1` gave an activity, negative = inhibition [1] of -8.8%, a Potency [2] greater than 46 µM and a Potency [3] greater than 46 µM. The outcome [4] was “inactive” and the Potency [5] was “inactive”.
Compound `NCCc1c[nH]c2ccc(C(N)=O)cc12` has an activity, negative = inhibition [1] of 4.94%, a Potency [2] greater than 46 µM and a Potency [3] greater than 46 µM. For the same compound, the outcome [4] was “inactive” and the Potency [5] was “inactive”.
`CCCN1CCc2cc(O)cc3c2[C@H]1Cc1ccc(O)c(O)c1-3` showed an activity, negative = inhibition [1] of 39.4%, a Potency [2] greater than 46 µM and a Potency [3] greater than 46 µM. For the same compound, the outcome [4] was “inactive” and the Potency [5] was “inactive”.
In the case of `NC(N)=NOCC[C@H](N)C(=O)O`, the activity, negative = inhibition [1] is reported as 4.59% [at 17.2 µM], the Potency [2] is reported as > 46 µM and > 20.6 µM and the Potency [3] is reported as > 46 µM and > 20.6 µM. For the same compound, the outcome [4] was “inactive” and the Potency [5] was “inactive”.
Compound `Clc1ccc(N2C[C@H]3CC[C@@H](C2)N3)nn1` has an activity, negative = inhibition [1] of 37.1%, a Potency [2] greater than 46 µM and a Potency [3] greater than 46 µM. The outcome [4] was “inactive” and the Potency [5] was “inactive”.
For `Nc1ccc(CCN2CCN(c3cccc(C(F)(F)F)c3)CC2)cc1`, the activity, negative = inhibition [1] was -17.7%, the Potency [2] was greater than 46 µM and the Potency [3] was greater than 46 µM. For the same compound, the outcome [4] was “inactive” and the Potency [5] was “inactive”.
For `Cc1c2ccncc2c(C)c2c1[nH]c1ccccc12`, the activity, negative = inhibition [1] was 128% [activator] [at 17.2 µM] (active) and 142% [activator] [at 17.2 µM] (active), the Potency [2] was > 46 µM and > 20.6 µM and the Potency [3] was > 46 µM and > 20.6 µM. The outcome [4] was “inactive” and the Potency [5] was “inactive”.
